Among the data in PubChem BioAssay (NCI) are growth values, retold here.

Some test systems named below: HCT-15 colon; HT29 colon; SNB-75 CNS; SNB-19 CNS; PC-3 prostate; SK-MEL-5 melanoma; UACC-62 melanoma; SK-MEL-28 melanoma.
Test in all cases: NCI-60 one-dose screen, 48 h (100 = growth as untreated, 0 = no growth, -100 = all killed)
In the next assay the test system is U251 CNS. As to conditions: 10 µM unless noted.
A further assay relates to LOX IMVI melanoma. Conditions: 10 µM unless noted.

Several values for one entry are separate records, joined by “and”; a condition that tells them apart may be missing. Equal entries are not always repeated. The panel holds about 83,000 compounds, 20% with a hit somewhere; the sample as a whole holds those more often.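 Single-concentration screen, 48 h exposure, 96-well plates. Endpoint: percent growth. Below 10 = active.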 Values without a mark were called inactive. Activity calls are given as the source filed them.

Regarding `COc1cc2oc3cc(=O)cc4oc(-c5ccccc5)cc(c2c2c1CCC(c1ccccc1)O2)c43` (stereo not given), the growth with HCT-15 colon (10 µM unless noted) is 62.8%; in the assay on HT29 colon (10 µM unless noted) it was 71.9%; with SNB-75 CNS (10 µM unless noted), 68.2%; with SNB-19 CNS (10 µM unless noted), 98.9%; in the assay on U251 CNS it was 87.3%; with PC-3 prostate (10 µM unless noted), 58.9%. Besides, the growth with SK-MEL-5 melanoma (10 µM unless noted) is 78%; with UACC-62 melanoma (10 µM) it was 73.5%; with UACC-62 melanoma (100 µM), 53% and 10.4%; in the assay with LOX IMVI melanoma it was 56.7%; in the assay with SK-MEL-28 melanoma (10 µM unless noted), 90.1%.

For the compound `O=c1ccn2c(n1)OC1CC2OC1COC(c1ccccc1)(c1ccccc1)c1ccccc1` (stereo not given), the growth in the assay on HCT-15 colon (10 µM) was 97%; in the assay with HCT-15 colon (100 µM), 101%; in the assay with HT29 colon (10 µM), 108%; in the assay with HT29 colon (100 µM) it was 106%; with SNB-75 CNS (10 µM), 107%; in the assay on SNB-75 CNS (100 µM), 95.6%. The growth in the assay with SNB-19 CNS (10 µM) is 111%; in the assay with SNB-19 CNS (100 µM) it was 91.8%; in the assay on U251 CNS, 89.2% [100 µM]; in the assay with PC-3 prostate (10 µM), 84.1%; in the assay with PC-3 prostate (100 µM), 63.1%; in the assay on SK-MEL-5 melanoma (10 µM), 100%. For the same compound, the growth was 28.5% in the assay with SK-MEL-5 melanoma (100 µM), 105% in the assay with LOX IMVI melanoma, 118% in the assay with SK-MEL-28 melanoma (10 µM) and 74.3% with SK-MEL-28 melanoma (100 µM).

Consider `Nc1c(S(=O)(=O)O)cc(Br)c2c1C(=O)c1ccccc1C2=O`, for which the growth in the assay with HCT-15 colon (10 µM unless noted) was 107% and 114%; with HT29 colon (10 µM unless noted) it was 100% and 108%; in the assay on SNB-75 CNS (10 µM unless noted), 86.7% and 90.7%; with SNB-19 CNS (10 µM unless noted), 111% and 107%; in the assay on U251 CNS, 102% and 105%; with PC-3 prostate (10 µM unless noted), 92% and 84.9%. Besides, the growth is 99.6% and 90.8% in the assay on SK-MEL-5 melanoma (10 µM unless noted); 108% and 104% in the assay with UACC-62 melanoma (10 µM unless noted); 102% and 103% in the assay on LOX IMVI melanoma.

Turning to `Cc1cc(O)c(C(C)C)cc1N=O`, the growth was 94.3% and 98.9% with HCT-15 colon (10 µM unless noted); 114% and 94.1% with HT29 colon (10 µM unless noted); 96.7% in the assay on SNB-75 CNS (10 µM unless noted); 96.1% and 99.4% in the assay on SNB-19 CNS (10 µM unless noted); 97.6% with U251 CNS; 109% and 97.6% in the assay on PC-3 prostate (10 µM unless noted). In addition, the growth was 99.6% and 104% in the assay on SK-MEL-5 melanoma (10 µM unless noted); 99.7% and 103% in the assay with UACC-62 melanoma (10 µM unless noted); 88.5% and 99.5% in the assay on LOX IMVI melanoma.

For the compound `O=P(O)(O)OC1C(OP(=O)(O)O)C(OP(=O)(O)O)C(OP(=O)(O)O)C(OP(=O)(O)O)C1OP(=O)(O)O.[Cu+2]` (stereo not given), the growth in the assay on HCT-15 colon (10 µM unless noted) is 102%; in the assay on HT29 colon (10 µM unless noted), 96.5%; in the assay with SNB-75 CNS (10 µM unless noted), 136%; in the assay with SNB-19 CNS (10 µM unless noted) it was 106%; in the assay on U251 CNS, 32.6%; with PC-3 prostate (10 µM unless noted), 105%. For the same compound, the growth was -56.1% (active) in the assay on SK-MEL-5 melanoma (10 µM unless noted), 79.7% in the assay with UACC-62 melanoma (10 µM unless noted), 69.7% in the assay on LOX IMVI melanoma and 116% with SK-MEL-28 melanoma (10 µM unless noted).

In the case of `N#Cc1c[nH]n2ccnc12`, the growth is 104% in the assay with HCT-15 colon (10 µM unless noted); 91.2% with HT29 colon (10 µM unless noted); 103% in the assay with SNB-75 CNS (10 µM unless noted); 108% with SNB-19 CNS (10 µM unless noted); 92.4% with U251 CNS; 97.9% in the assay on PC-3 prostate (10 µM unless noted). The growth in the assay with SK-MEL-5 melanoma (10 µM unless noted) was 115%; in the assay with UACC-62 melanoma (10 µM unless noted) it was 106%; with LOX IMVI melanoma it was 96.1%; in the assay with SK-MEL-28 melanoma (10 µM unless noted) it was 107%.

As to `O=S(=O)(O)c1ccc2cc(O)ccc2c1`, the growth in the assay on HCT-15 colon (10 µM unless noted) was 112%; with HT29 colon (10 µM unless noted), 103%; in the assay on SNB-75 CNS (10 µM unless noted) it was 93.6%; in the assay on SNB-19 CNS (10 µM unless noted), 109%; in the assay on U251 CNS, 98.7%; with PC-3 prostate (10 µM unless noted) it was 94.7%. In addition, the growth with SK-MEL-5 melanoma (10 µM unless noted) was 96.8%; with UACC-62 melanoma (10 µM unless noted) it was 99.7%; in the assay with LOX IMVI melanoma it was 104%; with SK-MEL-28 melanoma (10 µM unless noted) it was 117%.

On to `O=C(c1ccc(Cl)cc1)C1C(c2ccccc2)C1[N+](=O)[O-]` (stereo not given), for which the growth in the assay with HCT-15 colon (10 µM unless noted) is 102%; with HT29 colon (10 µM unless noted), 97.2%; with SNB-75 CNS (10 µM unless noted), 106%; with SNB-19 CNS (10 µM unless noted) it was 97.1%; with U251 CNS, 89.9%; with PC-3 prostate (10 µM unless noted), 90.5%. For the same compound, the growth in the assay on SK-MEL-5 melanoma (10 µM unless noted) is 96.9%; in the assay on UACC-62 melanoma (10 µM unless noted), 91.1%; in the assay with LOX IMVI melanoma, 95.2%; with SK-MEL-28 melanoma (10 µM unless noted), 111%.

Consider `N=c1sc2ccccc2n1CC(=O)O`, for which the growth is 103% in the assay with HCT-15 colon (10 µM unless noted); 98% in the assay with HT29 colon (10 µM unless noted); 100% in the assay with SNB-75 CNS (10 µM unless noted); 101% in the assay on SNB-19 CNS (10 µM unless noted); 91.8% in the assay with U251 CNS; 92.7% in the assay with PC-3 prostate (10 µM unless noted). Moreover, the growth in the assay on SK-MEL-5 melanoma (10 µM unless noted) was 104%; in the assay with UACC-62 melanoma (10 µM unless noted) it was 97.2%; in the assay with LOX IMVI melanoma, 98.7%; in the assay with SK-MEL-28 melanoma (10 µM unless noted), 112%.

Take `Cc1cc(=NO)cc(C)n1O`: the growth in the assay with HCT-15 colon (10 µM unless noted) is 113%; in the assay with HT29 colon (10 µM unless noted) it was 114%; with SNB-75 CNS (10 µM unless noted) it was 92.6%; in the assay on SNB-19 CNS (10 µM unless noted), 103%; in the assay on U251 CNS, 113%; in the assay with PC-3 prostate (10 µM unless noted), 102%. In addition, the growth in the assay with SK-MEL-5 melanoma (10 µM unless noted) was 112%; with UACC-62 melanoma (10 µM unless noted), 102%; with LOX IMVI melanoma it was 99.9%; in the assay with SK-MEL-28 melanoma (10 µM unless noted) it was 112%.

On to `Nc1ccc(O)c(C(=O)O)c1`, for which the growth with HCT-15 colon (10 µM unless noted) was 97.3% and 107% and 99.2%; with HT29 colon (10 µM unless noted) it was 111% and 113% and 115%; with SNB-75 CNS (10 µM unless noted) it was 74.4% and 97.2% and 94.7%; with SNB-19 CNS (10 µM unless noted), 91.9% and 104% and 117%; in the assay with U251 CNS, 74.5% and 101%; with PC-3 prostate (10 µM unless noted) it was 89.6% and 105%. Also, the growth is 93.4% and 94.1% and 108% in the assay with SK-MEL-5 melanoma (10 µM unless noted); 91.3% and 102% and 84.2% in the assay with UACC-62 melanoma (10 µM unless noted); 84% and 99.5% in the assay on LOX IMVI melanoma; 94.7% and 116% and 115% in the assay with SK-MEL-28 melanoma (10 µM unless noted).
